For some assays here: Entries with a potency or affinity are not part of this list.
Assays:
Design in all cases: scale not given: direction of the effect not stated beside the values
[1] = target: Protein translocase subunit SecA (Escherichia coli (strain K12)) (UniProt P10408); experiment: Assay to Identify E. coli SecA ATPase Inhibitors; type: functional; details: 30 µM
[2] = target: T1, Ubiquitin-activating enzyme e1, putative (Leishmania donovani (strain BPK282A1)) (UniProt E9BSI1); experiment: Leishmania donovani Ubiquitin Activating Enzyme (LdE1); type: functional; details: 30 µM
T1 sequence (whole entry): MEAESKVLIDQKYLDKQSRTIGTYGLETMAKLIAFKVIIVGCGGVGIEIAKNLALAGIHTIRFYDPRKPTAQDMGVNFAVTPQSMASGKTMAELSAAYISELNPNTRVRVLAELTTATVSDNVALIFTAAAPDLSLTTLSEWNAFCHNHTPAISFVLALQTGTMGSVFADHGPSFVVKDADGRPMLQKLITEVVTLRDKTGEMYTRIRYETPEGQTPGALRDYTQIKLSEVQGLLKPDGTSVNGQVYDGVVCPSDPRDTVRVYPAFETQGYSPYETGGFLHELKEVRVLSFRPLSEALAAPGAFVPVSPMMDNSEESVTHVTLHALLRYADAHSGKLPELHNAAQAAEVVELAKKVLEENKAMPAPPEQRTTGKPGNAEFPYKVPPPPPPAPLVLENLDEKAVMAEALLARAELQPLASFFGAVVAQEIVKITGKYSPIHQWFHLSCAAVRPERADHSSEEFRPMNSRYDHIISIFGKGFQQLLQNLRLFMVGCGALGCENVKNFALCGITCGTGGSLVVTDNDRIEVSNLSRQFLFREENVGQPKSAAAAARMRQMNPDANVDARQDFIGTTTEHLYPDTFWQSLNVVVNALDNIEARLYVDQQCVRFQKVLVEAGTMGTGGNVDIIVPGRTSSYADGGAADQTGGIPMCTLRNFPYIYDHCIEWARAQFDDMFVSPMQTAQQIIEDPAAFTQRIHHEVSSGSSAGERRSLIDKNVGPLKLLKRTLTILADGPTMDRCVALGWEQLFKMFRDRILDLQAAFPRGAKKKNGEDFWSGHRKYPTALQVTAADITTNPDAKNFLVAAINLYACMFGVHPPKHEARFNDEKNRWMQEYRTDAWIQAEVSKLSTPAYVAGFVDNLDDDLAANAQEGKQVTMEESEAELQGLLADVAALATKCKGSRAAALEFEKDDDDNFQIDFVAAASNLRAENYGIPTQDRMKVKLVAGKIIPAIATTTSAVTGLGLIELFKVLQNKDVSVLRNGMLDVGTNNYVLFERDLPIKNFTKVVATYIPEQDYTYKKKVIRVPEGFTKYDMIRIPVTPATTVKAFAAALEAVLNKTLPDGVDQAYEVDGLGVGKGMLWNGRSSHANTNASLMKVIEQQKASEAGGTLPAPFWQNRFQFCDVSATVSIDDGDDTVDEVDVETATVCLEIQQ

[3] = target: AMP-activated protein kinase, AMPK (Homo sapiens) (UniProt P54646+O43741+P54619+Q9UGJ0+Q9Y478+Q13131+Q9UGI9); experiment: AMP-dependent Kinase enzyme assay. An in vitro enzyme assay that detects ADP turnover that is directly proportional to AMPK activity. This uses naive AMPK that is activated during the assay with MK-8722; type: functional; details: 30 µM
[4] = target: Sialic acid-binding Ig-like lectin 9 (Homo sapiens) (UniProt Q9Y336); experiment: Hs-Siglec9 ALPHAscreen SOP 20170721; details: 10 µM
Trypanosoma cruzi = experiment: Trypanosoma cruzi phosphomannomutase and mannose-1-phosphate guanylyltransferase assay; type: functional; details: 10 µM
[5] = target: T2, Arginase-2, mitochondrial (Homo sapiens) (UniProt P78540); experiment: in vitro enzyme assay to detect the production of urea directly proportional to the activity of Arginase II; type: functional; details: 33.3 µM; also: in the data most compounds retested in dose-response had high values
T2 sequence (whole entry): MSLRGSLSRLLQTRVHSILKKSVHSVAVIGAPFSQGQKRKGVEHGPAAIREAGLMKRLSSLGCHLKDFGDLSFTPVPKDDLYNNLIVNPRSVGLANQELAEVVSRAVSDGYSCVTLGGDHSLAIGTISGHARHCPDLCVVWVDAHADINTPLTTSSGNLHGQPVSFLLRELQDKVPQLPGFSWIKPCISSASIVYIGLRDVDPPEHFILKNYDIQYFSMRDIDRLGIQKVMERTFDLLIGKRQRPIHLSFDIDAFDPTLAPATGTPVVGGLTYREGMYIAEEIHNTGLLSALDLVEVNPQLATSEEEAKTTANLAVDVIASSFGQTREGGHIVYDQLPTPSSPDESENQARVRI

[6] = target: T3, Proteasome subunit beta (Trypanosoma cruzi) (UniProt O96673); experiment: Trypanosoma cruzi proteasome chymotrypsin-like activity (TcProtChymo) assay.; also: in the data most compounds retested in dose-response had high values; type: functional; details: 9.37 µM
T3 sequence (whole entry): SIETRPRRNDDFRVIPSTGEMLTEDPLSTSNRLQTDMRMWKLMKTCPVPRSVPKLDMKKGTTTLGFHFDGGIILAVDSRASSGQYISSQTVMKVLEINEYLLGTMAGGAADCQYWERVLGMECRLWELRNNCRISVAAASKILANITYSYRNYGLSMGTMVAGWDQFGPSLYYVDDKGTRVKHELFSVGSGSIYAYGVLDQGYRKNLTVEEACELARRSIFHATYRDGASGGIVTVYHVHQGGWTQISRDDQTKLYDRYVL

Homo sapiens = species on record: Homo sapiens; experiment: To identify inhibition of the IFN signalling (Jak-Stat) pathway via expression of an eGFP reporter gene under the control of an IFN-stimulated response element (ISRE) containing MxA promoter.; type: functional; details: 30 µM
[7] = target: T4, Tyrosyl-tRNA synthetase, putative (Trypanosoma cruzi (strain CL Brener)) (UniProt Q4DSP6); experiment: Trypanosoma cruzi tyrosyl tRNA synthetase (TcYRS) _High Tyrosine SOP; type: functional; details: 30 µM; also: in the data most compounds retested in dose-response had high values
T4 sequence (whole entry): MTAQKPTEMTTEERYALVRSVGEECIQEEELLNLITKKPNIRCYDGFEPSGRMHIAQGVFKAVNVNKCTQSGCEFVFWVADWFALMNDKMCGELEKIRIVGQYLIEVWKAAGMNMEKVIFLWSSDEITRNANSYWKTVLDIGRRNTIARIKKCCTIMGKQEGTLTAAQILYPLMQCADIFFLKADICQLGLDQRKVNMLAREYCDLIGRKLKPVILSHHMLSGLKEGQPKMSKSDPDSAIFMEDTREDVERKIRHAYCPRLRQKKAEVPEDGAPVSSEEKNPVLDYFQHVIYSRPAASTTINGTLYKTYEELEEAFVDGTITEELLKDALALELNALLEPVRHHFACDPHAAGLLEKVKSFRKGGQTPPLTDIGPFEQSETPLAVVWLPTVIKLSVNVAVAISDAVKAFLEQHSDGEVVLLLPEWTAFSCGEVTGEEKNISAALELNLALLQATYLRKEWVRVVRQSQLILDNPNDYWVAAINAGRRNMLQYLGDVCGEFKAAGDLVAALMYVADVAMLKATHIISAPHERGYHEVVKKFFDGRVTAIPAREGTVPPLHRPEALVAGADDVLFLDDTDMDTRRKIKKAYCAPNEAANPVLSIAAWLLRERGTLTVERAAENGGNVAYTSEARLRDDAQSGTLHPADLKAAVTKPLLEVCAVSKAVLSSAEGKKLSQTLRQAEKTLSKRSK

[8] = target: T4, Tyrosyl-tRNA synthetase, putative (Trypanosoma cruzi (strain CL Brener)); experiment: Trypanosoma cruzi tyrosyl tRNA synthetase (TcYRS) SOP; type: functional; details: 30 µM
[9] = target: Chromo domain-containing protein 1 (Saccharomyces cerevisiae (strain ATCC 204508 / S288c) (Baker's yeast)) (UniProt P32657); experiment: ScCHD-1 Enzyme Inhibition Assay; type: functional; details: 30 µM; also: in the data most compounds retested in dose-response had high values
Sequence of Chromo domain-containing protein 1 (Saccharomyces cerevisiae (strain ATCC 204508 / S288c) (Baker's yeast)) (P32657 whole entry, the tested form may be a part): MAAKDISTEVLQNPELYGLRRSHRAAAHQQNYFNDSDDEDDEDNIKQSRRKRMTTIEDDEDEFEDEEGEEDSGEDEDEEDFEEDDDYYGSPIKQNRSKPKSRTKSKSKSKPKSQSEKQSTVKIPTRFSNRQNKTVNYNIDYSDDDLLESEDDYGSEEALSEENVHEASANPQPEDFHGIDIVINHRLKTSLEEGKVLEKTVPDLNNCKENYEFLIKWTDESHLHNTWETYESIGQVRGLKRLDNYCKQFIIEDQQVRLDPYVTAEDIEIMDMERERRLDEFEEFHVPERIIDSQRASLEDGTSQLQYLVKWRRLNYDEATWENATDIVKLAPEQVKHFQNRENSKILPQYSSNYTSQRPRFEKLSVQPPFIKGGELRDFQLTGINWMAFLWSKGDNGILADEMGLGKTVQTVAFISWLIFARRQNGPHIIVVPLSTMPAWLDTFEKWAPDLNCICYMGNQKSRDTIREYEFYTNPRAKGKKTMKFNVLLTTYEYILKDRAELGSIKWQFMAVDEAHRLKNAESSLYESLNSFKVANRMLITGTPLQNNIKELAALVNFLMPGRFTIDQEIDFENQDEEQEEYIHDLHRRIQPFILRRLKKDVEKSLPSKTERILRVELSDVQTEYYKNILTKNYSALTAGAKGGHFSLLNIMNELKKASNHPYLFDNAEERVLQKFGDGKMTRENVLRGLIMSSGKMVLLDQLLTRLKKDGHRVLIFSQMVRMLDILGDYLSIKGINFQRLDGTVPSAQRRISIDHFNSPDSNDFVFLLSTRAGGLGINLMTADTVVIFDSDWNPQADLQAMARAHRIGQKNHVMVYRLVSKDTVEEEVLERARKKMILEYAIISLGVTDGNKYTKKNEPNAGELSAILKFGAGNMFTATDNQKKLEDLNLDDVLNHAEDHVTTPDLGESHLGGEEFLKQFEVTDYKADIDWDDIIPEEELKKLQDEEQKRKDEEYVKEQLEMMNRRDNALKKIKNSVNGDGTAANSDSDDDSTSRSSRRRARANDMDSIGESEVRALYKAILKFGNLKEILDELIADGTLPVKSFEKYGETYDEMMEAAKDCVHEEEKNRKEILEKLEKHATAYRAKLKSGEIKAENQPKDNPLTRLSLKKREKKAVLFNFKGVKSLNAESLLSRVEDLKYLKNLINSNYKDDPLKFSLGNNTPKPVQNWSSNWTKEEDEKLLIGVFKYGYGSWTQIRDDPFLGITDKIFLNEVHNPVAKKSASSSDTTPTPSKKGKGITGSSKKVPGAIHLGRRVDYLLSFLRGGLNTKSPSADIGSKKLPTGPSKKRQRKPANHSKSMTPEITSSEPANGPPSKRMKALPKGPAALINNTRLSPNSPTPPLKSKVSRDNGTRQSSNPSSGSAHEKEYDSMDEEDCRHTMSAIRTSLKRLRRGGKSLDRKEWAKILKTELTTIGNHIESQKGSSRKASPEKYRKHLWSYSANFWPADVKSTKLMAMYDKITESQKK

Sequence of Protein translocase subunit SecA (Escherichia coli (strain K12)) (P10408 whole entry): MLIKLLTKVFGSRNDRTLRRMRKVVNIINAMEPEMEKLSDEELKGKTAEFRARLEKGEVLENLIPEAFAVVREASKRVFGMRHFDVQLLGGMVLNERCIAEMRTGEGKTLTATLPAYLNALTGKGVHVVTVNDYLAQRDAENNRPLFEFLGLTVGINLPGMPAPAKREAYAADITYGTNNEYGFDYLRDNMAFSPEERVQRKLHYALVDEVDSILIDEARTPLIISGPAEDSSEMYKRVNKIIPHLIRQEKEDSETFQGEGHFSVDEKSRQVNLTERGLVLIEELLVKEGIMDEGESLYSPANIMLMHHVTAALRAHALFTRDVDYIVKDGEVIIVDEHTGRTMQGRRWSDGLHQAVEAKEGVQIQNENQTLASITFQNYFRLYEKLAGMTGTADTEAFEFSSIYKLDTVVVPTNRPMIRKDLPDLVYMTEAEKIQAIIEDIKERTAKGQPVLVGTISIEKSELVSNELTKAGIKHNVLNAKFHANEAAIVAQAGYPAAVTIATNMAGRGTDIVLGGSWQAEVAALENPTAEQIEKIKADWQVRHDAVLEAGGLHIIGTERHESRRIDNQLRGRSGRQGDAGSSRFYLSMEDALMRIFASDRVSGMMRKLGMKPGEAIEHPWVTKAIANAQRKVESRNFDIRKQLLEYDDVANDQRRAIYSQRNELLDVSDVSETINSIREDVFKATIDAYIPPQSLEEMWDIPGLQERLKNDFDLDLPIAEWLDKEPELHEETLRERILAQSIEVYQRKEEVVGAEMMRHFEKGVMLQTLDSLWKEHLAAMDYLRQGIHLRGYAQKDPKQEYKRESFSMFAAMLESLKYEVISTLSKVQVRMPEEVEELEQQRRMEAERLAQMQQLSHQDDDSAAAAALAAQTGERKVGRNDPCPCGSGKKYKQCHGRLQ
Sequence of Sialic acid-binding Ig-like lectin 9 (Homo sapiens) (Q9Y336 whole entry): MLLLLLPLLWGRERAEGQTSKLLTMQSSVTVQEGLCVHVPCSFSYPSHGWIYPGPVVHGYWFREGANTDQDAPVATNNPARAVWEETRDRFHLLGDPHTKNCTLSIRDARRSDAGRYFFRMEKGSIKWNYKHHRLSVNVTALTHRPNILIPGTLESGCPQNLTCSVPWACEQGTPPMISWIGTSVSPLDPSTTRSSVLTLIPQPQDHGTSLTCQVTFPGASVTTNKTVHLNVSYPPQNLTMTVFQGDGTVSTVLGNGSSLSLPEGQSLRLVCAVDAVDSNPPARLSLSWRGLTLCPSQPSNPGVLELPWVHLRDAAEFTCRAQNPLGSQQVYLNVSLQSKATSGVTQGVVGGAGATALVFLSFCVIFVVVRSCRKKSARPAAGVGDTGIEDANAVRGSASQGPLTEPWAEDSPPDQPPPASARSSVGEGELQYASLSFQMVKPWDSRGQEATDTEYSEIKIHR

Compound	Percent Effect [1] [%]	Percent Effect [2] [%]	Percent Effect [3] [%]	Percent Effect [4] [%]	Percent Effect (Trypanosoma cruzi) [%]	Percent Effect [5] [%]	Percent Effect [6] [%]	Percent Effect (Homo sapiens) [%]	Percent Effect [7] [%]	Percent Effect [8] [%]	Percent Effect [9] [%]
CC(C)n1ccnc1C1CCN(Cc2ccc(Cl)s2)CC1	-4.43	7.79	1.43	13.8	7.96	6.9	6.99	9.49	8.6	16.1	-1.15
Cc1nc(C2CCCN(C(=O)C(C)(C)n3cc(Cl)cn3)C2)no1 (configuration not stated)	-1.25	3.8	-0.545	3.13	2.77	3.23	0.343	-9.61	6.25	7.59	-13.7
CC(=O)N(C)CC(=O)Nc1cccc(N2CCN(CC3CC3)CC2)c1	-6.27	5.41	-9.55	0.217	-1.86	-13.2	1.46	4.97	3.23	11.1	0.0532
CC(C)N(C)CC(=O)NC1CCc2nccn2C1 (configuration not stated)	-0.518	-5.33	4.88	-4.8	-4.38	-5.21	3.14	31.6	-2.73	-6.17	2.61
CCN(c1ccc(C(=O)NCCCN2CCOCC2)cc1)S(=O)(=O)CC	-3.73	10.5	-2.83	-8.52	-6.33	2.37	15.8	-2.55	-1.06	-2.6	-5.76
CCS(=O)(=O)N1C[C@H]2C[C@H](C(=O)N(C)C)[C@@H](C1)O2	-1.35	8	9.37	0.653	-5.51	3.03	5.55	5.25	4.25	6.41	-3.75
O=c1ccc(-c2ccccc2F)nn1CCN1CCCS1(=O)=O	-6.51	13.5	-4.96	22.3	6.16	3.72	1.29	-2.29	1.07	8.64	-10.9
CC(=O)c1c(F)cccc1N1CCC(Cc2cccnc2)CC1	-2.45	8.22	-4.3	3.69	6.15	2.4	-1.46	57.7	7.29	13.6	-9.38
COCC1c2c(cnn2CC2CC2)CCN1Cc1nccs1 (configuration not stated)	-2.49	13.3	-1.8	5.98	-4.05	-26	12.1	-5.9	4.17	20	-6.08
CC(C(=O)NCCOc1ccc2c(c1)OCO2)n1cncn1 (configuration not stated)	-1.18	20.2	-6.18	-3.69	-2.17	6.08	11.6	-12.4	6.4	13.9	-2.77
Cc1oc(C)c(C(=O)NCc2cccc(NC(=O)CN(C)C)c2)c1C	-4.78	-3.8	-0.508	-0.734	1.95	-1.94	0.172	-3.06	1.04	7.59	7.97
CCn1cc(NC(=O)C2CCN(Cc3ccccc3C#N)CC2)cn1	-3.86	8.86	6.54	0.163	-3.79	1.5	7.03	11.2	9.38	20.2	-6.33
COc1c(C2CCCN2C(=O)c2csc(C(C)C)n2)c(C)nn1C (configuration not stated)	-5.84	5.2	2.93	11.7	0.187	1.07	-5.91	8.75	3.88	9.76	0.696
CCN1CCCn2c(nc(CNC(=O)c3ccsc3)cc2=O)C1	-4.67	13.5	7.54	3.9	-0.0978	9.24	13.1	-1.85	3.24	17.9	-0.449
CC(=O)N1CCC(c2ccnc(Nc3cnccn3)n2)C1 (configuration not stated)	-0.594	13.3	12.9	1.15	-4.72	-4.43	5.73	5.13	4.25	16.7	-5.82
Cc1oc(C(=O)O)cc1S(=O)(=O)Nc1cc(Cl)ccc1F	-4.85	5.2	-3.17	6.3	0.374	-1.42	-6.59	2.33	3.88	2.44	-4.3
CC(=O)c1cn(CC(=O)NC(C(=O)O)C(C)C)c2ccccc12 (configuration not stated)	-5.18	-2.67	1.25	-4.07	-3.99	-1.04	8.72	-13.9	1.64	1.24	3.17
Cc1nc(CCCNC(=O)C2CC(=O)N(C(C)(C)C)C2)sc1C (configuration not stated)	-3.07	5.48	-0.283	4.12	-3.57	-2	7.79	12.9	5.21	13.6	-5.51
O=C(O)c1cc2c(nc1O)CC(c1cccc(Cl)c1)CC2=O (configuration not stated)	-6.48	1.33	28.2	2.46	-5.7	-6.16	7.21	1.57	4.23	2.56	-9.15
NC(=O)c1cnn2c1NCC(CNCCc1ccco1)C2 (configuration not stated)	-1.64	2.63	2.04	-0.712	-5.26	3.45	8.86	7.72	2.45	7.32	-1.74
CCc1nnc2n1CCN(C(=O)COCCc1ccccc1)C2	-5.81	15.8	-4.37	7.1	-2.71	1.8	1.78	-1.11	3.45	13.6	-2.89
Cn1cccc1CNC(=O)CCCc1nnc2ccccn12	-4.97	6.67	-2.6	1.09	3.14	-8.28	12.4	-1.85	3.17	2.56	-6.43

— ChEMBL document CHEMBL3988442, “University of Dundee, Small-Polar-MMV Screening Library” (2021)
